Assay results taken from PubChem BioAssay (Tox21).
Results filed as inconclusive are left out. Where a call stands in place of a potency, no number is given. Activity calls are given as the source filed them. Calls come from the whole dose curve; as a rule, active = well fitted cell-killing curve with a large enough effect in the repeat runs; inconclusive = weak or mixed curves, or effect the other way; inactive = flat fitted curve, though single readings scatter.

Key:
[1] = cAMP Responsive Elements (CRE) small molecule antagonists, cell-based qHTS assay: qHTS cell viability counter screen (AID 2060913); note: nearly all actives have a fitted effect of over 40% in size
Summary of the method: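 HEK293T CRE-bla, 2,000 cells/well, 18 h preincubation; cpd in DMSO + NKH477 0.25 uM final, 3 h 37 C/5% CO2; LiveBLAzer 2 h RT, then CellTiter-Glo 30 min RT, luminescence.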

[2] = cAMP Responsive Elements (CRE) small molecule agonists, cell-based qHTS assay: qHTS cell viability counter screen (AID 2060914);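 note: viability read after 3 h of compound exposure; nearly all actives have a fitted effect of over 50% in size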
Summary of the method: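 CRE-bla HEK293T cells in 10% dialyzed FBS medium were exposed to compounds for 3 h at 37C after 18 h plating. CellTiter-Glo was then added in the same wells, and luminescence was read after 30 min at room temperature.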

Compound | Potency [1] | Potency [2]
COc1ccc(Cl)cc1C | inactive | inactive
Clc1ccccc1CN1CCc2sccc2C1 | inactive | inactive
NC(=O)c1ccccc1 | inactive | inactive
CCCCC(C=O)CC (centres undefined) | inactive | inactive
Cc1cc(CCCOc2c(C)cc(-c3noc(C(F)(F)F)n3)cc2C)on1 | inactive | inactive
CC(C)(C)NCC(O)COc1ccccc1OCC1CCCO1 (centres undefined) | inactive | inactive
CN(CCCN1c2ccccc2CCc2ccccc21)CC(=O)c1ccc(Cl)cc1 | inactive | inactive
CCCC(CC)CCCCCCCN (centres undefined) | inactive | inactive
O=[N+]([O-])c1cncn1CCN1CCOCC1 | inactive | inactive
CCCCCCCCS | inactive | inactive
CCCCOCCOCCOCCOCCO | inactive | inactive
CCCCOC(O)CC (centres undefined) | inactive | inactive
CCN(CC)c1ccc2c(-c3ccccc3C(=O)O)c3ccc(=[N+](CC)CC)cc-3oc2c1 | inactive | inactive
CO[Si](OC)(OC)c1ccccc1 | inactive | inactive
Cc1ccc(N(CCO)CCO)cc1 | inactive | inactive
CCCCC(C)C(=O)O (centres undefined) | inactive | inactive
Cc1cc(=O)oc2cc(O)ccc12 | inactive | inactive
OCC(CO)n1cnc(-c2ccc(F)cc2)c1-c1ccnc(Oc2ccccc2)n1 | inactive | inactive
Brc1cc(Br)c(Oc2cc(Br)c(Br)cc2Br)cc1Br | inactive | inactive
OCCN1CCN(CCCN2c3ccccc3C=Cc3ccccc32)CC1 | inactive | inactive
CCCCCCCOC(=O)CCC | inactive | inactive
O=C(O)Cc1cccc2ccccc12 | inactive | inactive
